According to PubChem BioAssay AID1159580 (chemical genetic matrix, 2015):
About 2,000 (36%) of roughly 5,500 compounds were called active. Inconclusive results (about 18%) are left out. Cut-off read from the data, not from the text of the source: active = normalized growth mostly below about 0.91 (no sharp cut-off); inconclusive = no clear call, values can overlap the other calls; inactive = mostly above about 0.92. The list shows a part of the results.

Assay: chemical genetic growth profiling, strain panel (AID 1159580);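 note: tested at 20 µM; growth read once vehicle control cultures reached saturation at 30 °C; 1 = growth at the plate median or of vehicle wells; lower values mean less growth of the strain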
Conditions: growth OD
[1] = S. cerevisiae deletion strains, locus YAL013W, strain DEP1, active compounds read low
[2] = S. cerevisiae deletion strains, locus YBR229C, strain ROT2, active compounds read low
[3] = S. cerevisiae deletion strains, locus YDL101C, strain DUN1, active compounds read low
[4] = S. cerevisiae deletion strains, locus YDL134C, strain PPH21, active compounds read low
[5] = S. cerevisiae deletion strains, locus YDR150W, strain NUM1, active compounds read low
[6] = S. cerevisiae deletion strains, locus YEL061C, strain CIN8, active compounds read low
[7] = S. cerevisiae deletion strains, locus YGR078C, strain PAC10, active compounds read low
[8] = S. cerevisiae deletion strains, locus YHR030C, strain SLT2, active compounds read low
[9] = S. cerevisiae deletion strains, locus YHR087W, strain rtc3, active compounds read low
[10] = S. cerevisiae deletion strains, locus YJR043C, strain POL32, active compounds read low
[11] = S. cerevisiae deletion strains, locus YJR075W, strain HOC1, active compounds read low
[12] = S. cerevisiae deletion strains, locus YKL190W, strain CNB1, active compounds read low
[13] = S. cerevisiae deletion strains, locus YLR039C, strain RIC1, active compounds read low
[14] = S. cerevisiae deletion strains, locus YLR058C, strain SHM2 (second series), active compounds read low
[15] = S. cerevisiae deletion strains, locus YLR085C, strain ARP6, active compounds read low
[16] = S. cerevisiae deletion strains, locus YLR262C, strain YPT6, active compounds read low
[17] = S. cerevisiae deletion strains, locus YML094W, strain GIM5, active compounds read low
[18] = S. cerevisiae deletion strains, locus YMR219W, strain ESC1, active compounds read low
[19] = S. cerevisiae deletion strains, locus YMR263W, strain SAP30, active compounds read low
[20] = S. cerevisiae deletion strains, locus YNL153C, strain GIM3, active compounds read low
[21] = S. cerevisiae deletion strains, locus YNL298W, strain CLA4 (second series), active compounds read low
[22] = S. cerevisiae deletion strains, locus YNL322C, strain KRE1, active compounds read low
[23] = S. cerevisiae deletion strains, locus YNR030W, strain Alg12, active compounds read low
[24] = S. cerevisiae deletion strains, locus YPL055C, strain LGE1, active compounds read low
[25] = S. cerevisiae deletion strains, locus YPL241C, strain CIN2, active compounds read low
[26] = S. cerevisiae deletion strains, locus YPR135W, strain CTF4, active compounds read low
[27] = S. cerevisiae strains, strain wild type, active compounds read low

Measured: normalized growth

O=C(O)CSC1CCS(=O)(=O)C1 (stereo not given)
inactive: [1] 1.02 | [2] 0.998 | S. cerevisiae deletion strains, locus YCL061C, strain MRC1, active compounds read low 1.02 | [3] 1.02 | [4] 1.02 | [5] 0.956 | [6] 1.04 | [7] 1.01 | [8] 1.05 | [9] 1.01 | [10] 1 | [11] 1.06 | [12] 1.01 | [13] 1.06 | [14] 1.01 | [15] 1 | [16] 1.06 | [17] 1.03 | [18] 1 | [19] 1 | [20] 0.997 | [21] 1.01 | [22] 1.03 | [23] 1 | [24] 0.906 | [25] 1.01 | [26] 1.02 | [27] 1.01

N=C(N)c1ccccc1
inactive: [1] 1.01 | S. cerevisiae deletion strains, locus YAL040C, strain CLN3, active compounds read low 0.991 | S. cerevisiae deletion strains, locus YCL061C, strain MRC1 (second series), active compounds read low 1.01 | [5] 1 | S. cerevisiae deletion strains, locus YDR363W, strain ESC2, active compounds read low 1.01 | S. cerevisiae deletion strains, locus YER002W, strain NOP16, active compounds read low 1.02 | [20] 1.07 | S. cerevisiae deletion strains, locus YNL175C, strain NOP13, active compounds read low 0.999 | S. cerevisiae deletion strains, locus YNL197C, strain WHI3, active compounds read low 1.03 | S. cerevisiae deletion strains, locus YNL224C, strain SQS1, active compounds read low 1.01 | [22] 1.02 | S. cerevisiae deletion strains, locus YOR083W, strain WHI5 (second series), active compounds read low 1.06

NC(=S)CSc1ccccc1
inactive: [1] 0.937 | [2] 0.969 | [3] 1.01 | [5] 0.921 | [7] 0.99 | S. cerevisiae deletion strains, locus YGR229C, strain SMI1, active compounds read low 0.991 | [9] 1.03 | S. cerevisiae deletion strains, locus YJL187C, strain SWE1, active compounds read low 0.969 | [10] 0.924 | [11] 1.04 | [13] 0.883 | [14] 1 | [16] 0.919 | [17] 0.892 | [18] 0.999 | [20] 0.981 | [22] 1.04 | [24] 0.855 | [26] 0.679
active: [6] 0.87 | [8] 0.62 | [12] 0.864 | [15] 0.591 | [21] 0.711 | [23] 0.681 | S. cerevisiae deletion strains, locus YOL006C, strain TOP1, active compounds read low 0.31 | [25] 0.832 | [27] 0.888

Cn1c(CSc2ccccc2)n[nH]c1=S
inactive: [1] 0.997 | [2] 0.99 | [3] 0.994 | [4] 1.01 | [5] 0.949 | [6] 1.02 | [7] 0.977 | [8] 1.01 | [9] 0.982 | [10] 0.978 | [11] 0.987 | [13] 1.05 | [14] 0.998 | [15] 1.09 | [16] 1.04 | [17] 1.01 | [18] 0.992 | [19] 0.963 | S. cerevisiae deletion strains, locus YMR307W, strain GAS1, active compounds read low 1.2 | [20] 0.981 | [21] 1.03 | [22] 1.01 | [23] 1.02 | [24] 0.965 | [25] 1.02 | [26] 1.04 | [27] 1.01
